# Source: the supplement of paper PMC9262897, “Low-cost anti-mycobacterial drug discovery using engineered E. coli” (Nature Communications, 2022)
# ± gives the standard deviation of the averaged measurements.
# Legend:
# Assay in all cases: growth (OD600 after 10 h); higher = more growth (less inhibition)
# [1] = tested on: E. coli TESEC Alr+ wild-type control; details: compound 0.1 mM; raw OD600 reference: median of DMSO wells 0.241, cell-free background 0.041
# Experimental: (§1)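 TESEC Mtb Alr E. coli, or the Alr+ wild-type control, in 384-well plates with Prestwick library compounds at 0.1 mM and 1% DMSO, across arabinose induction levels of 1E3 to 1E7 nM. Growth is read as OD600 after 10 h at 37 °C in triplicate biological replicates.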
# [2] = tested on: E. coli TESEC Mtb Alr; details: compound 0.1 mM
# Experimental: as §1
# [3] = tested on: E. coli TESEC Mtb Asd; details: compound 0.1 mM
# Experimental: (§2)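 TESEC E. coli strains in which the native enzyme is deleted and replaced by arabinose-inducible Mtb Asd, DapB, CysH or TrpD, each grown in its selective medium. Strains were screened against the Prestwick library at 0.1 mM and 1% DMSO in 384-well format at low and high arabinose induction. Growth is read as OD600 after 10 h in triplicate.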
# [4] = tested on: E. coli TESEC Mtb DapB; details: compound 0.1 mM
# Experimental: as §2
# [5] = tested on: E. coli TESEC Alr+ wild-type control; details: compound 0.1 mM; raw OD600 reference: median of DMSO wells 0.49, cell-free background 0.052
# Experimental: (§3)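 TESEC Mtb Alr E. coli (ΔaraC ΔtolC ΔentC Δalr ΔdadX, arabinose-inducible Mtb Alr) or the Alr+ wild-type control strain, grown in defined M9-fructose medium without D-alanine in 96-well plates with Prestwick library compounds at 0.1 mM and 1% DMSO. Low Alr induction is 0.1 µM arabinose and high induction is 10 mM arabinose.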
# [6] = tested on: E. coli TESEC Mtb Alr; details: compound 0.1 mM; remark: listed apart in the source
# Experimental: as §3
# [7] = arabinose 1000 nM, raw OD600 reference: median of DMSO wells 0.294, cell-free background 0.041
# [8] = arabinose 10000 nM, raw OD600 reference: median of DMSO wells 0.264, cell-free background 0.041
# [9] = arabinose 100000 nM, raw OD600 reference: median of DMSO wells 0.201, cell-free background 0.041
# [10] = arabinose 1000000 nM, raw OD600 reference: median of DMSO wells 0.193, cell-free background 0.041
# [11] = arabinose 10000000 nM, raw OD600 reference: median of DMSO wells 0.146, cell-free background 0.041
# [12] = arabinose induction (level): High, raw OD600 reference: median of DMSO wells 0.331, cell-free background 0.041
# [13] = arabinose induction (level): Low, raw OD600 reference: median of DMSO wells 0.417, cell-free background 0.041
# [14] = arabinose induction (level): High, raw OD600 reference: median of DMSO wells […], cell-free background 0.041
# [15] = arabinose induction (level): Low, raw OD600 reference: median of DMSO wells 0.227, cell-free background 0.041
# [16] = arabinose 100 nM, raw OD600 reference: median of DMSO wells 0.413, cell-free background 0.052
# [17] = arabinose 10000000 nM, raw OD600 reference: median of DMSO wells […], cell-free background 0.052
Compound,growth [1],"growth [2, 7]","growth [2, 8]","growth [2, 9]","growth [2, 10]","growth [2, 11]","growth [3, 12]","growth [3, 13]","growth [4, 14]","growth [4, 15]",growth [5],"growth [6, 16]","growth [6, 17]"
COc1ccc(C(=O)c2ccccc2)c(O)c1 [Oxybenzone],0.114 ± 0.003,0.148 ± 0.011,0.15 ± 0.004,0.151 ± 0.017,0.0914 ± 0.0039,0.0993 ± 0.0024,0.223 ± 0.023,0.334 ± 0.01,0.186 ± 0.015,0.257 ± 0.0051,0.27 ± 0.011,0.377 ± 0.022,0.146 ± 0.021
CC(C)(C#N)c1cc(Cn2cncn2)cc(C(C)(C)C#N)c1 [Anastrozole],0.222 ± 0.0057,0.274 ± 0.0032,0.272 ± 0.0071,0.194 ± 0.009,0.183 ± 0.0054,0.13 ± 0.0054,0.339 ± 0.033,0.384 ± 0.038,0.194 ± 0.011,0.214 ± 0.028,0.483 ± 0.03,0.409 ± 0.0048,0.321 ± 0.016
CC(=O)N(CC(O)CO)c1c(I)c(C(=O)NCC(O)CO)c(I)c(C(=O)NCC(O)CO)c1I (centres undefined) [Iohexol],0.242 ± 0.011,0.285 ± 0.0098,0.276 ± 0.0072,0.221 ± 0.043,0.195 ± 0.004,0.1422 ± 0.0012,0.35 ± 0.046,0.414 ± 0.056,0.195 ± 0.014,0.201 ± 0.02,0.512 ± 0.11,0.418 ± 0.01,0.343 ± 0.022
O=C(O)Cc1ccccc1Nc1c(Cl)cccc1Cl [Diclofenac sodium],0.1279 ± 0.00065,0.137 ± 0.0017,0.132 ± 0.0064,0.149 ± 0.006,0.103 ± 0.004,0.131 ± 0.0017,0.172 ± 0.014,0.179 ± 0.01,0.166 ± 0.0086,0.172 ± 0.014,0.436 ± 0.0056,0.329 ± 0.037,0.214 ± 0.015
CC(=O)Oc1ccccc1C(=O)O [Acetylsalicylic acid],0.242 ± 0.003,0.2936 ± 0.0015,0.292 ± 0.014,0.202 ± 0.019,0.19 ± 0.01,0.147 ± 0.0031,0.264 ± 0.051,0.314 ± 0.022,0.198 ± 0.016,0.237 ± 0.054,0.504 ± 0.027,0.413 ± 0.011,0.334 ± 0.012
Cn1c(=O)c2c(ncn2CC(O)CO)n(C)c1=O (centres undefined) [Diprophylline],0.253 ± 0.0057,0.271 ± 0.026,0.249 ± 0.013,0.197 ± 0.018,0.182 ± 0.0025,0.138 ± 0.0093,0.367 ± 0.021,0.452 ± 0.052,0.206 ± 0.0061,0.24 ± 0.017,0.45 ± 0.05,0.421 ± 0.0097,0.313 ± 0.057
CN1C2CCCC1CC(NC(=O)c1nn(C)c3ccccc13)C2 (centres undefined) [Granisetron],0.208 ± 0.0038,0.301 ± 0.026,0.2743 ± 0.0024,0.171 ± 0.0068,0.213 ± 0.014,0.126 ± 0.0041,0.28 ± 0.063,0.379 ± 0.08,0.202 ± 0.022,0.238 ± 0.015,0.549 ± 0.068,0.424 ± 0.0065,0.351 ± 0.0039
CCCCC(O)c1ccccc1 (centres undefined) [Fenipentol],0.242 ± 0.0077,0.295 ± 0.005,0.253 ± 0.0059,0.233 ± 0.035,0.178 ± 0.0054,0.149 ± 0.0015,0.346 ± 0.079,0.357 ± 0.036,0.227 ± 0.013,0.227 ± 0.025,0.542 ± 0.07,0.403 ± 0.0094,0.337 ± 0.017
